# According to PubChem BioAssay AID1839 (Johns Hopkins Ion Channel Center, 2009):
# About 220 (9.2%) of roughly 2,400 compounds were called active. Only a selection was taken, and actives are over-represented in it overall. A number with no mark means an inactive call.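 How the source made its calls: active means signal change above the mean of dofetilide-free buffer controls plus 3 SD, so a positive margin; inactive means the rest.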
# Test: thallium signal changes without hERG – cell-based, CHO-K1 parental line, FluxOR thallium flux, counter-screen for hERG block protection project, confirmation (AID 1839);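 further: compounds applied alone with no dofetilide to cells lacking hERG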
# Settings: CHO-K1 parental cells, FluxOR thallium flux fluorescence; at 10 µM
row,Structure (SMILES),"signal change vs control minus 3*SD hit threshold (margin above threshold, higher = more increase)"
1,O=C(CCC(=O)Nc1ccccc1)NNC(=O)c1ccco1,-34.1%
2,O=C(NC(=S)NCCC1=CCCCC1)c1ccc(Br)o1,-1.2%
3,CC(=O)NC(CSC(CC(=O)c1ccco1)c1ccc(C)cc1)C(=O)O (stereo not given),-32.8%
4,O=C(N/N=C/c1cc(Cl)ccc1O)c1ccccc1Br,-21.5%
5,O=C(NC(=S)Nc1nc(-c2ccc([N+](=O)[O-])cc2)cs1)c1ccco1,1% (active)
6,CSc1cccc(NC(=O)CN2C(=O)c3ccccc3S2(=O)=O)c1,-50.6%
7,CC/C(=N\NC(=S)Nc1cccc(C)c1)c1ccccc1,-31.9%
8,CCOC(=O)C1=NN(C(=O)c2cccc(Br)c2)C(O)(C(C)(C)C)C1 (stereo not given),49.8% (active)
9,O=c1c2cc(Cl)ccc2nc(-c2ccccc2)n1O,-7.8%
10,O=C(/C=C/c1ccccc1)CC(=O)c1ccccc1O,-29.3%
11,CC1(C)Cc2c(sc3[nH]c(=S)n(Cc4ccccc4)c(=O)c23)CO1,-22.2%
12,COC(=O)c1sccc1NC(=S)NCc1ccc(Cl)cc1,-22.4%
13,O=C(NC(=S)N(CC1CCC1)CC1CCCO1)c1cccc([N+](=O)[O-])c1 (stereo not given),-12.6%
14,CCOC(=O)C1CCN(C(=O)COC(=O)c2nn(C)c(=O)c3ccccc23)CC1,-33.9%
15,COc1ccccc1C(=O)NNC(=S)NC(=O)c1sc2ccccc2c1Cl,-27.2%
16,CC(C)CSC1=NSC2=NC(=O)/C(=C\c3ccccc3)C(=N)N12,-21.5%
17,N#Cc1ccc(-c2nc3cc(Cl)ccc3c(=O)n2O)cc1,-29.9%
18,Cc1[nH]n(-c2ccc(F)cc2)c(=O)c1/C=N/c1sc2c(c1C#N)CCCC2,-1.9%
19,CC(C)Sc1nc2ccccc2n2cnnc12,-29.7%
20,Oc1c(Br)cc(Br)cc1C=Nc1ccc2c(c1)OCCO2,-5.9%
21,Cc1ccc2nsnc2c1S(=O)(=O)Nc1cccc2nsnc12,-18.7%
22,Cc1cc(C)nc(SCc2nnc(SCC(=O)Nc3nc(-c4ccccc4)cs3)n2-c2ccccc2)n1,-32%
23,O=C(CSc1nc(N2CCCCC2)nc(N2CCCCC2)n1)c1ccccc1,-13.7%
24,COc1cccc2sc(Nc3nnc(-c4ccccc4Cl)o3)nc12,-16%
25,Cc1nn(-c2ccccc2)c(C)c1S(=O)(=O)O,-23.2%

row,Structure (SMILES),"signal change vs control minus 3*SD hit threshold (margin above threshold, higher = more increase)"
1,COc1ccc(C(=O)NC(=S)N(Cc2ccccc2)Cc2ccccc2)cc1,7.4% (active)
2,O=C(CN1C(=O)S/C(=C\c2cccs2)C1=O)Nc1ccc(C(=O)O)c(O)c1,-0.8%
3,CCc1ccc(C(C)NC(=O)c2ccc(F)cc2)cc1 (stereo not given),-6.8%
4,COc1ccc(N2CCN(C(=S)Nc3cccc(OC)c3)CC2)cc1,-27%
5,CN(C(=S)NC(=O)c1ccc(F)cc1)C1CCCCC1,-31.9%
6,NC(=O)C1CCN(C(=O)c2cc3c(s2)CCCC3)CC1,-20.8%
7,CCSc1nc(=S)cc(C)[nH]1,26.3% (active)
8,O=S(=O)(NC(=S)NC1CCCCC1)c1ccc(Cl)cc1,-16.4%
9,O=C(Cc1cccs1)Nn1c(Cc2cccs2)nc2ccccc2c1=O,-15.1%
10,Cc1cccc(NC(=S)NC(=O)c2ccco2)c1C,20% (active)
11,CCCn1nnnc1SCC(=O)Nc1nnc(CC)s1,-22.9%
12,COCCNC(=O)C(c1ccncc1)N(C(=O)Cn1nnc2ccccc21)c1ccc(OC)cc1 (stereo not given),-24.4%
13,COC(=O)c1c(NC(=O)CN2CCOCC2)sc2c1CCC(C)C2 (stereo not given),-31.2%
14,Cc1nnc2ccc(-c3cccc(NC(=O)c4ccc(Cl)nc4)c3)nn12,-41.7%
15,COC(=O)c1c(NS(=O)(=O)c2ccc3ccccc3c2)sc2c1CCCC2,-22.4%
16,COc1cccc(C=NCCCN=Cc2cccc(OC)c2O)c1O,0.5% (active)
17,Cc1ccccc1OCC(=O)N=Nc1c(O)n(C)c2ccccc12,-17.7%
18,COc1ccc(C(=O)CC(=O)C(=O)Nc2ccc(C)c(C)c2)cc1,-27.5%
19,S=c1[nH]nc(Nc2ccc(Cl)cc2)s1,-36.9%
20,O=c1c(O)c(-c2cccs2)oc2ccc(Cl)cc12,64.2% (active)
21,CC(C)Cn1c(=S)[nH]c2cc(Cl)ccc21,-22.1%
22,O=C(NC(=S)Nc1ccccc1)c1ccc(Br)o1,-17.9%
23,COc1ccc(NC(=O)c2cn(-c3ccccc3)nc2-c2ccncc2)cc1,-28.9%
24,CCC(C)c1ccccc1NC(=S)NC(=O)c1ccco1 (stereo not given),40% (active)
25,COc1cc(OC)cc(C(=O)NC(=S)N(Cc2ccccc2)C(C)C)c1,-1.3%
